Hit rate of the full screen: of about 48,000 compounds, about 13,000 (27%) showed an effect of 50% or more. The list shows a part of the results.
What follows are compounds tested on Wolbachia pipientis (assay: Anti-Wolbachia Cell-Based Screen). Settings: 5 µM.
Type: functional
Set-up: scale not given: in the data most compounds retested in dose-response had high values

| SMILES | Percent Effect [%] |
| --- | --- |
| NS(=O)(=O)c1cc(C(=O)N2CCCC(n3ccnc3)C2)cs1 (centres undefined) | 104.4 |
| CCC(=O)N1CCC(n2cc(C(C)(C)O)nn2)CC1 | -6.105 |
| Cn1ccc(NCc2cc3cc(F)ccc3o2)n1 | 107 |
| Cc1sc2c(C3CCCNC3)nc(Nc3cccc(F)c3)n2c1C.Cl (centres undefined) | 138.6 |
| CCS(=O)(=O)N1Cc2c(Cn3cccc3)nn(C(C)C)c2C1 | 3.857 |
| O=C(c1ccc2c(c1)OCO2)N1CCCC(Nc2ccc(F)cc2)C1 (centres undefined) | -14.66 |
| Cc1cccc(CN2CCN(Cc3ccccc3)CC(O)C2)n1 (centres undefined) | -8.122 |
| Cc1ccc(CN2CC[C@H](c3nc4cccc(C(N)=O)c4[nH]3)C2)cc1 | -7.444 |
| Cn1cc(CN2CCCCC2c2ccc(-c3cccc(Cl)c3)nc2)cn1 (centres undefined) | 64.04 |
| CCCc1cncnc1N1CCC(NCCc2ccc(O)cc2)CC1 | 1.389 |
| COc1cccc(CN(C)C(=O)CN2CCN(CCO)CC2)c1 | -4.711 |
| CC1N(c2cnn(C)c2)C(=O)COC12CCN(Cc1ccoc1)CC2 (centres undefined) | 110.5 |
| C=Cc1ccc(CN2CCCC3(CNC(=O)c4ccccc4O3)C2)cc1 (centres undefined) | 88.72 |
| COc1ncccc1NC(=O)N(Cc1ccc(C)o1)C1CC1 | -9.414 |
| COc1ccc(C(CO)NC(=O)Nc2cccc(C(C)=O)c2)cc1 (centres undefined) | -19.79 |
| CN1N=C(c2nc(Cc3cccc(Br)c3)no2)CCC1=O | -6.645 |
| CCn1c(Cn2cncn2)nnc1C1CCN(C(=O)CCSC)CC1 | 0.8054 |
| CS(=O)(=O)CCC(=O)Nc1ccsc1 | -22.38 |
| Cc1ccoc1C(=O)N1C[C@@H]2COC[C@]2(CNS(C)(=O)=O)C1 | 15.9 |
| COCC(=O)N1CC[C@@H](N2CCOCC2)[C@@H]1Cc1ccccc1 | -5.655 |
| Cn1cc(CN2CC[C@@H]3[C@H]2CCC(=O)N3c2ccccc2)cn1.O=C(O)C(F)(F)F | 107.5 |
| CN(C)CC1(O)CCCN(C(=O)c2ccccc2-n2cncn2)C1 (centres undefined) | -6.613 |
| Cc1nn(C)c2nc(NC(C)c3n[nH]c(=O)[nH]3)sc12 (centres undefined) | 96.4 |
| O=C(NC1CCCN(c2ccccc2F)C1)c1ccon1 (centres undefined) | 18.57 |
| COc1ccc(S(=O)(=O)N2CCC[C@@H]3CN(C(=O)C4CC4)C[C@@H]32)cc1F | 83.03 |
| CC(C)CN1CCN(C)C2(CCN(c3nccs3)CC2)C1=O.O=C(O)C(F)(F)F | -15.41 |

| SMILES | Percent Effect [%] |
| --- | --- |
| CN(C)[C@@H]1CN(Cc2ccc(O)cc2)C[C@H]1c1cn(C)c2ccccc12.Cl | 86.16 |
| COCc1cn(C2CCN(Cc3ccc(Cl)s3)CC2)nn1 | 0.9369 |
| CCc1nc(CN2CCOC(Cn3nc(C)cc3C)C2)no1 (centres undefined) | 85.61 |
| C[C@@H]1CN(Cc2nc(C(N)=O)no2)CC[C@@]1(O)C1CC1 | 3.604 |
| CC(=O)NC1CCN(C(=O)c2cnc(COc3ccccc3)nc2O)C1 (centres undefined) | 1.868 |
| CC(C(=O)O)N1CC2(CCC1=O)CCN(CCc1ccccc1)CC2 (centres undefined) | -3.737 |
| Cc1ccc(C(=O)NCCNCC2CNc3ccnn3C2)cc1 (centres undefined) | -8.644 |
| CNC(=O)c1cnc(/C=C/c2ccc(OC)c(O)c2)s1 | -1.59 |
| N#Cc1ccccc1CN1CCC(c2nccn2CC(N)=O)CC1 | -2.764 |
| Cc1ccc(N2CCCc3sc(C(=O)NCc4cccnc4)nc32)nn1 | 10.28 |
| COc1ccccc1CN(Cc1cccs1)S(=O)(=O)N(C)C(C)C | -8.287 |
| Cc1c[nH]c(CN2CC[C@@]3(O)CCN(C(=O)C4CCC4)C[C@H]3C2)n1 | 3.285 |
| O=C(CNc1ccc(OC2CCOC2)cc1)NCc1ccco1 (centres undefined) | 104.1 |
| CN1CCOC(C(=O)N2CCOC3(CCCC3)C2)C1 (centres undefined) | 0.3314 |
| COc1ccc(C(=O)N2CCN3C(=O)CNC(=O)[C@@H]3C2)cc1 | -1.212 |
| COC[C@H](C)Nc1cc(C)c2ccc(SC)cc2n1 | 11.13 |
| OCCC1CN(c2ncnc3[nH]cnc23)CCN1Cc1ccccc1 (centres undefined) | -15.48 |
| N[C@H]1CN(CCCOc2ccccc2)C[C@@H]1C1CC1 | -13.64 |
| Cc1cccc(C(C)(C)CNC(=O)CCSc2nnnn2C)c1 | -0.1425 |
| O=C(O)C(F)(F)F.O=C(O)C(F)(F)F.c1cncc(OCc2nnn3c2CN(Cc2ccsc2)CCC3)c1 | -20.94 |
| O=C(Cc1ccco1)N1CCC2(CCOCC2COCC2CC2)CC1 (centres undefined) | -44.1 |
| Cc1c(F)cccc1NC(=O)N(C(C)CS(C)(=O)=O)C1CC1 (centres undefined) | -14.75 |
| COc1ccnc(N2CCC(=O)N(CC3CC3)C(C(C)C)C2)n1 (centres undefined) | -66.14 |
| Clc1ccc2cccnc2c1CN1CCCC1Cn1cncn1 (centres undefined) | -9.545 |
| COc1ccc(C2=CCN(C(=O)CN(C)CC(C)C#N)CC2)cc1 (centres undefined) | -3.041 |
| CCCc1cc(CN(C)C2CCSCC2)n[nH]1 | -21.94 |

| SMILES | Percent Effect [%] |
| --- | --- |
| CC(C)[C@@H]1CN(CCOc2ccccc2)C[C@H]1NS(=O)(=O)N(C)C | 3.365 |
| COc1ncc(-c2cc(NC3CCCC3)nc3[nH]ccc23)c(OC)n1 | 5.51 |
| COC[C@]1(O)CCN(C(=O)c2ccc(CN(C)C)o2)CC1(C)C | -8.345 |
| O=C(c1ccccn1)N1CCC2(CNS(=O)(=O)c3cnccc3O2)C1 (centres undefined) | 119.5 |
| CCC(C(=O)NC1(CN2CCOCC2)CCCC1)n1cccn1 (centres undefined) | -7.135 |
| O=C(CNc1cc(-c2ccccc2)nc2ccnn12)NC1CC1 | -3.438 |
| Cc1noc2nc(C3CCN(CC4=CCCOC4)CC3)cc(C(F)F)c12.Cl | -4.292 |
| CC(=O)NCC1CCN(c2cc(C)nc(-c3ccncc3)n2)CC1 | 110 |
| CO[C@@H]1CC[C@H]2[C@H]1OCCN2S(=O)(=O)c1cn(C)cn1 | -3.329 |
| O=C1CC(c2ccccc2)C2(CCN(C(=O)c3cnccn3)CC2)N1 (centres undefined) | -7.237 |
| O=C(NCC1SCCc2ccccc21)c1cscn1 (centres undefined) | 1.343 |
| CNC(=O)c1cnn2c(C3CCCN3)ccnc12 (centres undefined) | 113.8 |
| COc1c(C)cnc(CNC(=O)c2cc(C)nc3onc(C)c23)c1C | -1.817 |
| Cc1nc(N2CCN(C(=O)c3ccccc3)CC2)c2cnn(C)c2n1 | 113.9 |
| CC(C)C(=O)N1CCc2c(CN(C)Cc3ccco3)cncc2C1.Cl.Cl | 107 |
| c1ccc(-c2cnc(CNCC3CCCN3c3cccnn3)o2)cc1 (centres undefined) | -6.959 |
| CCOc1ccc(CN2CCCC(c3nn(C)c(=O)n3CC)C2)cn1 (centres undefined) | 24.07 |
| CC(=O)N(C)C1CCN(C(=O)NCC(C)Cc2cccs2)CC1 (centres undefined) | 8.983 |
| COCC(=O)N1CCCCC1c1nc(N(C)C)ncc1-c1cc(C)no1 (centres undefined) | 90.99 |
| CCc1ncc(C(=O)N(CCOC)Cc2ccccc2F)cn1 | -19.66 |
| COC(CNC(=O)N1CCC(n2cncn2)CC1)c1ccccc1 (centres undefined) | 1.274 |
| CCN(C(=O)COC)C(c1cccnc1)c1ccc2c(c1)CCO2 (centres undefined) | 2.856 |
| O=C(O)C(F)(F)F.O=c1cccnn1CC1CN(CC2CCCC2)Cc2nccn2C1 (centres undefined) | 100.1 |
| COCCN1CCN(CC(C)(O)c2cccc(C(F)(F)F)c2)CC1 (centres undefined) | 78.04 |
| Cc1cnc(N2CCc3onc(COc4cccnc4)c3C2)nc1 | 88.9 |
| O=C(c1ncn2c1CNS(=O)(=O)c1ccccc1-2)N1CC=CC1 | -15.18 |

| SMILES | Percent Effect [%] |
| --- | --- |
| CC(C)CN1C(=O)C2(CCCC2)NC12CCSCC2 | -2.921 |
| O=C(NCC1(N2CCOCC2)CCSC1)Nc1ccc(F)cc1 (centres undefined) | -9.419 |
| Cc1ccc(CN(C(=O)C(C)NC(N)=O)C2CC2)cc1C (centres undefined) | 10.7 |
| COCCN(C)C[C@@H]1CCC[C@@H]2CN(Cc3ccc(OC)nc3)C[C@@H]21.O=C(O)C(F)(F)F.O=C(O)C(F)(F)F | 8.299 |
| Cc1nn(C)c(C)c1CN1CCCC1c1nccc(CN(C)C)n1 (centres undefined) | 96.16 |
| Cn1cccc1C(=O)N1C[C@H]2CN(CC3CC3)C(=O)[C@H]2C1 | -15.38 |
| COCCNC(=O)CSc1nnc(OC(C)C)s1 | 5 |
| CC(C)CCCC(C)NC(=O)c1ccc(OCC(N)=O)cc1 (centres undefined) | -8.979 |
| COc1cccc(N2Cc3nc(=O)[nH]n3C2=O)c1 | -15.51 |
| Cc1n[nH]cc1CNC(C)c1cccc(N2CCCC2=O)c1.Cl (centres undefined) | 3.207 |
| Cc1ccccc1OCCCNC(=O)C1(C)CC(=O)N2C=CC=CC2=N1 (centres undefined) | 112.8 |
| CN1C[C@H]2CN(Cc3cccc(OC(F)(F)F)c3)CCN2C1=O | -0.9762 |
| Cn1ccnc1CN1CCN(CCOc2ccccc2C#N)CC1 | -0.4037 |
| CC(C(=O)N1CCCC1)N1CCC(c2nccn2CC2CCC2)CC1 (centres undefined) | -1.675 |
| CC(C)(C)c1cc(C[C@H]2CNCC[C@H]2CC(=O)Nc2ccccc2)no1 | -4.037 |
| CCc1ccc(C(=O)N2CC[C@](C)(O)[C@H](C)C2)[nH]1 | -16.61 |
| COCc1ccccc1C(=O)NCC(O)c1ccc(Cl)s1 (centres undefined) | 11.9 |
| Cc1cc(-c2cncnc2)ccc1OCC(N)=O | -32.33 |
| CC(NS(=O)(=O)N(C)C(C)C)C(=O)N(C)C (centres undefined) | -8.822 |
| O=C(NCCNc1cc(N2CCCC2)cnn1)Nc1ccccc1F | 106.6 |
| Cc1ccc2c(c1)c(CNC(C)Cn1ccnc1)nn2C (centres undefined) | 4.186 |
| CC(CS(C)(=O)=O)N(C(=O)CCc1ccc(Cl)s1)C1CC1 (centres undefined) | -4.139 |
| CO[C@@H]1CC[C@H]2[C@H]1OCCN2C(=O)c1nn(C)c2ccccc12 | 115.4 |
| COc1cccc2c1OCC(Cc1cnc(N)c(C)c1)C2 (centres undefined) | 43.69 |
| Cc1ncnc(NCC(C)N(C)c2ccccc2)c1C (centres undefined) | -9.709 |
| O=C1NCC2(CCCN(Cc3ccccc3F)C2)Oc2ccccc21 (centres undefined) | -7.876 |

Source: ChEMBL document CHEMBL3988442, “University of Dundee, Small-Polar-MMV Screening Library” (2021)
